Design in all cases: scale not given: direction of the effect not stated beside the values
The target of assay [1] is Protein translocase subunit SecA (Escherichia coli (strain K12)) (UniProt P10408). The experiment in a line: Assay to Identify E. coli SecA ATPase Inhibitors. It is filed as functional. Particulars: 30 µM.
Assay [2] deals with T1, Ubiquitin-activating enzyme e1, putative (Leishmania donovani (strain BPK282A1)) (UniProt E9BSI1).
T1 sequence (whole entry): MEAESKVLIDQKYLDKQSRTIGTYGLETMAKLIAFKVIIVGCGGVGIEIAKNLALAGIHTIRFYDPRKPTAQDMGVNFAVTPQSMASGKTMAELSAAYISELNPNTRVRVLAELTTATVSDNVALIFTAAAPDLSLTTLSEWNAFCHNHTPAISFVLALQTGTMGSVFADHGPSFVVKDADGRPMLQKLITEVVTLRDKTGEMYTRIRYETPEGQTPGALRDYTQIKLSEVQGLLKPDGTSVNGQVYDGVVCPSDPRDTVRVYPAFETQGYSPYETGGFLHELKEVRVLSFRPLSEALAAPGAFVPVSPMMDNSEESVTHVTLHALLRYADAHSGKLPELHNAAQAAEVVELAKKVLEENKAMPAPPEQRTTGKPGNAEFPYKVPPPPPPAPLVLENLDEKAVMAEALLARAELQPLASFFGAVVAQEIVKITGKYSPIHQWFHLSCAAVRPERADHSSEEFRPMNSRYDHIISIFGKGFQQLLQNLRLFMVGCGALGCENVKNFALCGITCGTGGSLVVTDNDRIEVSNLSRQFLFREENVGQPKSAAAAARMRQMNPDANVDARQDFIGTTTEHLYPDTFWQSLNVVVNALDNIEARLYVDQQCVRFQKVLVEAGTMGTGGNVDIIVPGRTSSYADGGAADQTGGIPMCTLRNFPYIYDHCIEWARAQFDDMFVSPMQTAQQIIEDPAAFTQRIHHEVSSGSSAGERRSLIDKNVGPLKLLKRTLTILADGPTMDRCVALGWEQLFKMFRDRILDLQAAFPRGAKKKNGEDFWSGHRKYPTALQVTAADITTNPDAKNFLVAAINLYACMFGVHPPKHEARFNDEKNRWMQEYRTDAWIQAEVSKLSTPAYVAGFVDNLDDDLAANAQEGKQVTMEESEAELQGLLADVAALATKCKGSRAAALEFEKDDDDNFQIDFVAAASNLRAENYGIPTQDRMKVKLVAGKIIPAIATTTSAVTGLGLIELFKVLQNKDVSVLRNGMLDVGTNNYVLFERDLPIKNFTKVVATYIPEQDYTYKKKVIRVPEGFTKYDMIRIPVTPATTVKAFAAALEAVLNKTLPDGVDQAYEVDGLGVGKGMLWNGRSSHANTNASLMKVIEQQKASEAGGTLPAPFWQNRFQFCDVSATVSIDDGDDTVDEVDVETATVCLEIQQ
The assay is described as follows: Leishmania donovani Ubiquitin Activating Enzyme (LdE1). It is filed as functional. Particulars: 30 µM.

In assay [3] the target is AMP-activated protein kinase, AMPK (Homo sapiens) (UniProt P54646+O43741+P54619+Q9UGJ0+Q9Y478+Q13131+Q9UGI9). The experiment in a line: AMP-dependent Kinase enzyme assay. An in vitro enzyme assay that detects ADP turnover that is directly proportional to AMPK activity. This uses naive AMPK that is activated during the assay with MK-8722. It is filed as functional. The conditions noted are these: 30 µM.

In assay [4] the target is Sialic acid-binding Ig-like lectin 9 (Homo sapiens) (UniProt Q9Y336). The experiment in a line: Hs-Siglec9 ALPHAscreen SOP 20170721. Particulars: 10 µM.
Sequence of Sialic acid-binding Ig-like lectin 9 (Homo sapiens) (Q9Y336 whole entry): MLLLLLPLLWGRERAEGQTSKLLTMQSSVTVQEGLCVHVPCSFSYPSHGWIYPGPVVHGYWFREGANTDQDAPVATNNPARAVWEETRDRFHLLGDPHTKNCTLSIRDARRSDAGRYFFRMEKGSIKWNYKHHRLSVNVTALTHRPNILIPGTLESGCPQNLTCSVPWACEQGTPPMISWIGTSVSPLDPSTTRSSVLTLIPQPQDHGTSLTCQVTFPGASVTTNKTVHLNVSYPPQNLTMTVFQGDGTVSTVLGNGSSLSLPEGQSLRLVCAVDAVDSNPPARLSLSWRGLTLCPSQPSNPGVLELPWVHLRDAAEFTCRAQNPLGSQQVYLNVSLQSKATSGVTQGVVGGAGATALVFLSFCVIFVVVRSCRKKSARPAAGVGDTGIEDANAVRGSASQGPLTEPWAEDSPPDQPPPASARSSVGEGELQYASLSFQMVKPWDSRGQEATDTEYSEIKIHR
For a further assay, the system named is Trypanosoma cruzi. The assay is described as follows: Trypanosoma cruzi phosphomannomutase and mannose-1-phosphate guanylyltransferase assay. Type of assay: functional. The conditions noted are these: 10 µM.
In assay [5] the target is T2, Arginase-2, mitochondrial (Homo sapiens) (UniProt P78540).
T2 sequence (whole entry): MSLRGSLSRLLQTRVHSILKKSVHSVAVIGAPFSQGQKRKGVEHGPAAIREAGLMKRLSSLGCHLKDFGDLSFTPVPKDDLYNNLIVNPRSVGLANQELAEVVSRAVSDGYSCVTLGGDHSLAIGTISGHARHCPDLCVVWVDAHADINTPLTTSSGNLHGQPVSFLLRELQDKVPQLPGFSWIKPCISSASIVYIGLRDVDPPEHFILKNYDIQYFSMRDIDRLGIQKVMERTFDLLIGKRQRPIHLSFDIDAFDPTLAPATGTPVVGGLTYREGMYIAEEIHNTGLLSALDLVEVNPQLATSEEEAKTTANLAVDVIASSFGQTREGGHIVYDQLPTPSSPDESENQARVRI
The experiment in a line: in vitro enzyme assay to detect the production of urea directly proportional to the activity of Arginase II. Further: in the data most compounds retested in dose-response had high values. The conditions noted are these: 33.3 µM. It is filed as functional.

Assay [6] has as its target T3, Proteasome subunit beta (Trypanosoma cruzi) (UniProt O96673).
T3 sequence (whole entry): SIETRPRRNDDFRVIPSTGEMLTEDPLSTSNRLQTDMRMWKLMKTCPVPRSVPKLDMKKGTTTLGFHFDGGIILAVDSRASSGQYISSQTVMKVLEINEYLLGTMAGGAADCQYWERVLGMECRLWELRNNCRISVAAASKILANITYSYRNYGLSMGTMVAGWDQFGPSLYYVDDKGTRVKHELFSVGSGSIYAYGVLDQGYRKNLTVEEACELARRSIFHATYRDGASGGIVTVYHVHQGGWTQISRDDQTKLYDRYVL
The experiment in a line: Trypanosoma cruzi proteasome chymotrypsin-like activity (TcProtChymo) assay. Further: in the data most compounds retested in dose-response had high values. It is filed as functional. Particulars: 9.37 µM.

For another assay, the species on record is Homo sapiens. The assay is described as follows: To identify inhibition of the IFN signalling (Jak-Stat) pathway via expression of an eGFP reporter gene under the control of an IFN-stimulated response element (ISRE) containing MxA promoter. Type of assay: functional. The conditions noted are these: 30 µM. (In general: A reporter such as luciferase makes a cellular process visible.)

In assay [7] the target is T4, Tyrosyl-tRNA synthetase, putative (Trypanosoma cruzi (strain CL Brener)) (UniProt Q4DSP6).
T4 sequence (whole entry): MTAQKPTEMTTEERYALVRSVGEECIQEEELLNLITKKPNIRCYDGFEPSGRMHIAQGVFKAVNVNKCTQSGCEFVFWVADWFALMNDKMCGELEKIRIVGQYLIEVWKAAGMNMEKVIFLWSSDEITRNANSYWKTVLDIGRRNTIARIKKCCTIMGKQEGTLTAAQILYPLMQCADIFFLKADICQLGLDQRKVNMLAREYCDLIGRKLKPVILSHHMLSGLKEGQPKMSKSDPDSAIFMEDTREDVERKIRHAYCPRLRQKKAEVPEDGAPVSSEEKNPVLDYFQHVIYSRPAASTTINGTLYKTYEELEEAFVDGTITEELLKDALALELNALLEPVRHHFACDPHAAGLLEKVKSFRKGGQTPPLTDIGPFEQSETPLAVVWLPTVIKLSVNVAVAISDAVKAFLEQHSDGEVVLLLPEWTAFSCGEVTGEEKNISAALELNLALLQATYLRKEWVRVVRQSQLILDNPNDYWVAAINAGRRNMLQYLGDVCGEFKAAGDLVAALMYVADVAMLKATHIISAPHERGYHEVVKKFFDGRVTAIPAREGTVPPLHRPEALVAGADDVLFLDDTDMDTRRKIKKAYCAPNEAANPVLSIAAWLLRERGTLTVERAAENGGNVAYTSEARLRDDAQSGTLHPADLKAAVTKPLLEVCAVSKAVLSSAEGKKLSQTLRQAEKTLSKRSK
The assay is described as follows: Trypanosoma cruzi tyrosyl tRNA synthetase (TcYRS) _High Tyrosine SOP. Further: in the data most compounds retested in dose-response had high values. Type of assay: functional. The conditions noted are these: 30 µM.

The target in assay [8] is T4, Tyrosyl-tRNA synthetase, putative (Trypanosoma cruzi (strain CL Brener)). The experiment in a line: Trypanosoma cruzi tyrosyl tRNA synthetase (TcYRS) SOP. It is filed as functional. The conditions noted are these: 30 µM.
Assay [9] has as its target Chromo domain-containing protein 1 (Saccharomyces cerevisiae (strain ATCC 204508 / S288c) (Baker's yeast)) (UniProt P32657). The experiment in a line: ScCHD-1 Enzyme Inhibition Assay. Further: in the data most compounds retested in dose-response had high values. The conditions noted are these: 30 µM. Type of assay: functional.

For some of these results: Potency and affinity values are given separately.

Data on 11 compounds can be found in ChEMBL document CHEMBL3988442, “University of Dundee, Small-Polar-MMV Screening Library” (2021).

Sequence of Chromo domain-containing protein 1 (Saccharomyces cerevisiae (strain ATCC 204508 / S288c) (Baker's yeast)) (P32657 whole entry, the tested form may be a part): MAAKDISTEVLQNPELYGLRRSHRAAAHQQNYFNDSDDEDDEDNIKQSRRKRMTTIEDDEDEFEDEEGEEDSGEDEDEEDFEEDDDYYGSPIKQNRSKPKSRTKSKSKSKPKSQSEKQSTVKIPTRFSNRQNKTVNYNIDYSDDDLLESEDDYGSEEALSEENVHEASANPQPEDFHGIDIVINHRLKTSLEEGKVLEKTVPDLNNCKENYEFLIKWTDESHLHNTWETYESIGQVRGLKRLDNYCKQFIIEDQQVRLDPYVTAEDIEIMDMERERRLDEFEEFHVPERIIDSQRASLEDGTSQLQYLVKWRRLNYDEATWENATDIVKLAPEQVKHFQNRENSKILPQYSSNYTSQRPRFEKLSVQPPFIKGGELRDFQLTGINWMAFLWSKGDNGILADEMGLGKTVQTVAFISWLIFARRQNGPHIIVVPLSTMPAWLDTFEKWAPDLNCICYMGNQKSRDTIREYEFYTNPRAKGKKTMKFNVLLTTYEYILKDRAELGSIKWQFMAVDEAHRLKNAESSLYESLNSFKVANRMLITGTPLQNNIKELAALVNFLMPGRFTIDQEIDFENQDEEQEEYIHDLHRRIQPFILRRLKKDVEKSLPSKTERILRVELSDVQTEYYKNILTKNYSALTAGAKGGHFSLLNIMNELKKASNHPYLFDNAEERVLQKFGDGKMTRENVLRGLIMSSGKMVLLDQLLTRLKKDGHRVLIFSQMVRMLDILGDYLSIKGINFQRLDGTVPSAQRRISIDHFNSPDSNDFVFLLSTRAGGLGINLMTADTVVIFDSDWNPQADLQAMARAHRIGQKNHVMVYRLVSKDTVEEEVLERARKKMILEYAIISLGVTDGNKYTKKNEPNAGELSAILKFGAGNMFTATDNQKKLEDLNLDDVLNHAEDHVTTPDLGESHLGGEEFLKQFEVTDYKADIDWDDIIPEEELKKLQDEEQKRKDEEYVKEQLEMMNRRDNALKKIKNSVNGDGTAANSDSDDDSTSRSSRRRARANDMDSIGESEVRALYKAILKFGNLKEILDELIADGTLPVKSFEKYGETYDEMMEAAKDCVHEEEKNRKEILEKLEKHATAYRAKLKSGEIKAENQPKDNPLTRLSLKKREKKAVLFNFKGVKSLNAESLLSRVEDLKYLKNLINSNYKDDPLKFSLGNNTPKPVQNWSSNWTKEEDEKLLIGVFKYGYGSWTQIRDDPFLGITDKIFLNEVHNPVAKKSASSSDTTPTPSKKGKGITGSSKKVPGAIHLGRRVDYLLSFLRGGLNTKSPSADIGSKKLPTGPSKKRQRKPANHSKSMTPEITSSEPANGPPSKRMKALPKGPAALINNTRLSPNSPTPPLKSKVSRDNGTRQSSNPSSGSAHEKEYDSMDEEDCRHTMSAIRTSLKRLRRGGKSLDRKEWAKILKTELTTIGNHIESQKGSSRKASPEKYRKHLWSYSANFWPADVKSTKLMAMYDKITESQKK
Sequence of Protein translocase subunit SecA (Escherichia coli (strain K12)) (P10408 whole entry): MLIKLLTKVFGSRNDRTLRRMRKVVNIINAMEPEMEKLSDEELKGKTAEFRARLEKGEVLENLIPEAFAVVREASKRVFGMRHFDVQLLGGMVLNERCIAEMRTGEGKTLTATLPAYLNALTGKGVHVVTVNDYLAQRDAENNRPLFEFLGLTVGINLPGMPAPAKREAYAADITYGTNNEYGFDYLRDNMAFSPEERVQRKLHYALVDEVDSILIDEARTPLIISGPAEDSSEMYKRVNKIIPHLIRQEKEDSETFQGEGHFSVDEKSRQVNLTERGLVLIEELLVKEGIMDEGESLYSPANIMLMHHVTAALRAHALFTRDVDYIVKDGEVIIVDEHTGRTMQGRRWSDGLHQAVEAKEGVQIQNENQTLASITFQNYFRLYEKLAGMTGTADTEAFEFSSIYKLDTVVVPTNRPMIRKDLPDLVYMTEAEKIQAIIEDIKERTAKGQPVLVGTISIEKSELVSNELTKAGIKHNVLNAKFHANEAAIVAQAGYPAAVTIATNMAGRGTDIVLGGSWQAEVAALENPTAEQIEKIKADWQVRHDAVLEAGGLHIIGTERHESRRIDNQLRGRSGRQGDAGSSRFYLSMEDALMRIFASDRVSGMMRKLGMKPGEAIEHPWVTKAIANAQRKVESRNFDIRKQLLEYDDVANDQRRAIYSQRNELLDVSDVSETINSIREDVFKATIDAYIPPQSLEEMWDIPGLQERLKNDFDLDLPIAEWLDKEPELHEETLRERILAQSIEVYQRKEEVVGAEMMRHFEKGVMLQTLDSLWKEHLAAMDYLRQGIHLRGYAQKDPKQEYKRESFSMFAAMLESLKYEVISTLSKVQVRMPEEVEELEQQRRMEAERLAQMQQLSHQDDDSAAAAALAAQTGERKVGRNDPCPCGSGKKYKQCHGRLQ

In the case of `COc1ccc(CN(C)CC2(O)CCN(C(=O)c3cccn3C)C2)cc1` (stereo unspecified), the Percent Effect is -9.44% in assay [1]; -1.35% in assay [2]; 5.12% in assay [3]; 2.88% in assay [4]; -1.78% in the assay on Trypanosoma cruzi; -7.19% in assay [5]. For the same compound, the Percent Effect in assay [6] is -1.87%; in the assay listed under Homo sapiens, 11.8%; in assay [7], -2.15%; in assay [8], -3.9%; in assay [9], -10.2%.

Turning to `CCC1=N[C@@]2(CC[C@@H]3CN(Cc4ccc(Cl)cc4)C[C@@H]32)C(=O)N1`, the Percent Effect in assay [1] is -2.1%; in [2] it was 2.7%; in assay [3], 2.16%; in assay [4], -3.03%; in the assay with Trypanosoma cruzi it was -7.72%; in assay [5], -0.955%. For the same compound, the Percent Effect came out at 20.3% in assay [6]; 3.29% in the assay filed under Homo sapiens; 2.16% in assay [7]; 2.56% in assay [8]; 0.0576% in [9].

Regarding `N#Cc1cccc(S(=O)(=O)NC(=O)COC2CCCC2)c1`, the Percent Effect in assay [1] was -0.529%; in assay [2], 26%; in assay [3], -4.75%; in [4], -1.76%; in the assay on Trypanosoma cruzi, 1.31%; in assay [5], 1.07%. The Percent Effect in assay [6] is 11.3%; in the assay listed under Homo sapiens, 0.622%; in assay [7], 7.77%; in assay [8] it was 21.9%; in [9] it was -7.26%.

Regarding `Cc1cnn(CC2CCCN2C(=O)c2ccc3[nH]nnc3c2)c1` (stereo unspecified), the Percent Effect was -1.48% in assay [1]; 8.86% in [2]; -1.94% in assay [3]; -8.54% in assay [4]; 2.97% in the assay with Trypanosoma cruzi; -2.8% in [5]. Besides, the Percent Effect in assay [6] was 17.5%; in the assay listed under Homo sapiens, 2.88%; in assay [7], 1.04%; in assay [8], 10.1%; in [9] it was -4.85%.

In the case of `CCc1nc(C2CCCN2Cc2nc(C3CC3)no2)no1` (stereo unspecified), the Percent Effect in assay [1] was -0.343%; in assay [2], 2.6%; in assay [3], -1.94%; in assay [4], 16.2%; in the assay on Trypanosoma cruzi, 2.65%; in assay [5] it was -12.4%. Moreover, the Percent Effect in [6] was 9.15%; in the assay listed under Homo sapiens, -6.21%; in [7], 0%; in assay [8] it was 1.24%; in assay [9], -6.42%.

Consider `O=C(Nc1cccc(CNCc2csc(Br)c2)c1)C1CC1`, for which the Percent Effect is -8.41% in assay [1]; 23.7% in [2]; -5.54% in assay [3]; -1.24% in assay [4]; 5.32% in the assay with Trypanosoma cruzi; 2.16% in assay [5]. Also, the Percent Effect in [6] was 7.19%; in the assay filed under Homo sapiens it was 37.8%; in [7], 3.45%; in assay [8], 25.9%; in assay [9], -8.55%.

Regarding `Cc1nc(N2CCCC2)nc2c1CCN(Cc1ccco1)CC2`, the Percent Effect in assay [1] was -1.94%; in [2], 10.7%; in assay [3], 8.01%; in [4] it was 0.178%; in the assay with Trypanosoma cruzi, 0%; in assay [5] it was -45.3%. In addition, the Percent Effect in assay [6] was 20.7%; in the assay filed under Homo sapiens, -2.8%; in assay [7], 3.12%; in [8], 12.5%; in assay [9] it was -9.82%.

`O=C(Nc1nccs1)N1CCCC(N2CCNC2=O)C1` (stereo unspecified): the Percent Effect in [1] is -3.07%; in [2], 11%; in [3] it was 7.04%; in assay [4], 15.8%; in the assay on Trypanosoma cruzi, 0.196%; in assay [5], 17.3%. The Percent Effect in [6] was 21.1%; in the assay listed under Homo sapiens, 2.14%; in assay [7] it was 4.3%; in [8] it was 22.5%; in [9], -6.39%.

Consider `CC(Cn1cccn1)NC(=O)NCCc1cnn(C)c1` (stereo unspecified), for which the Percent Effect is 1.95% in assay [1]; 2.53% in [2]; -9% in assay [3]; -14.8% in assay [4]; -9.91% with Trypanosoma cruzi; 0.38% in assay [5]. In addition, the Percent Effect is 10.7% in assay [6]; 24.5% in the assay filed under Homo sapiens; 5.42% in assay [7]; 8.86% in [8]; -3.48% in assay [9].

Turning to `COc1cccc(CCC(=O)N2CCCCC2Cn2cccn2)c1` (stereo unspecified), the Percent Effect in assay [1] was -4.9%; in assay [2], 7.79%; in assay [3], 6.53%; in assay [4], 2.3%; in the assay on Trypanosoma cruzi it was 1.47%; in assay [5], 1.9%. Also, the Percent Effect in assay [6] is 3.31%; in the assay filed under Homo sapiens, 9.7%; in assay [7] it was 0.952%; in assay [8] it was 2.35%; in assay [9] it was -13.2%.

Consider `Cc1nc(CN2CCN(C(=O)c3sccc3C3CC3)CC2)cs1`, for which the Percent Effect in assay [1] is -2.84%; in assay [2], 0%; in [3], 8.03%; in assay [4], 9.39%; in the assay with Trypanosoma cruzi, -0.49%; in assay [5] it was 3.16%. For the same compound, the Percent Effect was 3.48% in assay [6]; -10.3% in the assay listed under Homo sapiens; -2.86% in assay [7]; -2.35% in assay [8]; -13.7% in assay [9].
